Source: PubChem BioAssay (National Center for Advancing Translational Sciences (NCATS))
HCMV antiviral: inhibitors of human cytomegalovirus; activity change, negative = inhibition, % at 57.5 µM; HFF cells, HCMV-luciferase reporter, 72 h; active compounds read low; 410,000 tested, 4.5% active; in the data active = activity change below about -60%; inconclusive = no clear call, values can overlap the other calls; inactive = above about -39%
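Steps: HFFs plated, 16 h 37C; compounds added; HCMV-luciferase added to MOI 1 PFU/cell; 72 h 37C; OneGlo reagent, 5 min room temperature; luminescence read, normalized to controls.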
LASV entry inh: inhibitors of Lassa virus binding or cell entry; AID 540256; 300,000 tested, 1.2% active; Potency, µM (doses to about 37.9 µM), without a hit: top-dose activity change, negative = inhibition, actives largely listed as inhibitors; Lassa virus pseudotype entry inhibition, cell reporter; calls by dose curve; tested in HEK293 cells; note: potency is the fitted concentration of half-maximal effect; nearly all actives have a fitted effect of over 50% in size
HCV inh: HCV inhibition. 340,000 tested, 3.4% active. Potency, µM (top dose mostly 41.8 µM), for the others: top-dose activity change, negative = inhibition, actives largely listed as inhibitors. AID 651820. Huh7.5.1 HCVcc-Cre infection, luciferase reporter, 44 h; note: potency is the fitted concentration of half-maximal effect
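After 44 h co-culture of compound, cells and HCVcc-Cre (~0.5 moi), substrate is added for 15 min at room temperature and luciferase measured over 15 sec. Cells were seeded at 1,000/well and pre-cultured 4 h.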
MARV entry inh: inhibitors of Marburg virus binding or cell entry; Potency, µM (highest dose often 37.8 µM), inactives show at the highest dose activity change, negative = inhibition, hits mostly inhibitors; Marburg virus pseudotyped entry inhibition, cell reporter; 300,000 tested, 1.8% active; calls by dose curve; tested in HEK293 cells; note: potency is the fitted concentration of half-maximal effect
Giardia FBPA inh: blocks Giardia fructose-bisphosphate aldolase activity; 290,000 tested, 0.71% active; A8B2U2; purified Giardia FBPA; AID 2451; Potency, µM (series often up to 59.6 µM), inactives show top-dose activity, negative = inhibition, usual class: inhibitors; note: potency is the fitted concentration of half-maximal effect; nearly all actives have a fitted effect of over 55% in size
Target sequence (A8B2U2 whole entry, looked up): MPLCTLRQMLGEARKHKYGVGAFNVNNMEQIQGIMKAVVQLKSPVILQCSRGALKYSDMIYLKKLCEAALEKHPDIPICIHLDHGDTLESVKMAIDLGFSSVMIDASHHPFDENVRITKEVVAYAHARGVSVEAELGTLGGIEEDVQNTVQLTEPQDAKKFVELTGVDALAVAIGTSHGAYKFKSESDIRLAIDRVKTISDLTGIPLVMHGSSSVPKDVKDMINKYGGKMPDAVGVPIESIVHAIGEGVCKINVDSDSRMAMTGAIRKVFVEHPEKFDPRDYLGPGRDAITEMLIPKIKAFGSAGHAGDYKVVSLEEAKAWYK
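Giardia FBPA (40 nM reagent) was preincubated 10 min at RT with compound (up to 57.5 uM final), then substrate plus GAPDH/TPI/NAD/arsenate coupling system with diaphorase/resazurin was added; resorufin fluorescence (525/598 nm) was read after 20 min.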
FMDV inh: foot and mouth disease virus antiviral activity. FMDV antiviral cell-based qHTS. Potency, µM (doses to about 57.9 µM), for inactives: top-dose activity change, negative = inhibition, hits mostly inhibitors. 410,000 tested, 1.2% active; calls by dose curve; tested in HEK293T cells; note: read-out not given here; potency is the fitted concentration of half-maximal effect; nearly all actives have a fitted effect of over 45% in size
* hit, by the source's call; ? = inconclusive; / = no result given; ! = repeats disagree; [ ] = another dose, or the depositor's remark. Hits are enriched below; roughly 8.3% of the tested compounds scored in any of these assays. Unless noted, calls come from the whole dose curve; as a rule, active = well fitted curve in the direction sought with a large enough effect; inconclusive = small, poorly fitted or top-dose-only effect, or another doubt; inactive = no such curve, though single readings can be large; an effect the other way counts as inactive or inconclusive. % is set by controls: 0 for no effect and ±100 for the full control effect.

SMILES	HCMV antiviral	LASV entry inh	HCV inh	MARV entry inh	Giardia FBPA inh	FMDV inh
COc1ccc(C(=O)N2Cc3cnnn3-c3ccccc3C2C#N)cc1 (centres undefined)	-8	/	11%[8.37 µM]	/	/	2%
Cc1ccc(N2CCN(C(=O)c3cc(C(=O)c4ccccc4C)c[nH]3)CC2)c(C)c1	35	/	11µM*	/	-8%	-23%
CNC(=O)c1c(NC(=O)c2ccc(S(=O)(=O)N(C)c3ccccc3)cc2)sc2c1CCN(C(C)C)C2	0	/	11µM*	/	-29%	-25%
CCOC(=O)CSC1=NC(=O)/C(=C/c2ccc(OC)cc2)S1	/	?	?	?	-5%	25µM*
COc1cccc(C2N(c3ccc(Cl)cc3)C(=O)C3CCCN32)c1 (centres undefined)	24	/	-3%	/	-5%	9%
CN(c1ccc(OCC(=O)N2CCCCC2)cc1)S(=O)(=O)c1cccs1	-8	?	-8%	0%	8%	-12%
CCN1CCN(c2cc(N3CCCC3)c(F)cc2[N+](=O)[O-])CC1	?	?	?	21µM*	0%	-11%
COc1ccc(CCNC(=O)c2nn(C)c3c2CS(=O)(=O)c2ccccc2-3)c(OC)c1	?	/	11µM*	/	14%	?
CCOC(CNCc1cc(C)c2[nH]c3ccccc3c2c1C)OCC	?	?	1.8µM*	?	/	?
CC(C)N(Cc1ccccc1)C(=O)CN1C(=O)COc2ccc(S(=O)(=O)N3CCCCCC3)cc21	-81*	-27%[46.1 µM]	?	-21%[46.1 µM]	-3%	-3%
O=c1[nH]c2ccccc2n1C1CCN(C(c2cccs2)c2nnnn2-c2ccc3c(c2)OCCO3)CC1 (centres undefined)	-80*	/	/	/	/	7%
COc1ccc(C(CNC(=O)c2cc3ccccc3o2)N2CCCCC2)cc1 (centres undefined)	11	?	16µM*	-25%[46.1 µM]	1%	-17%
N#Cc1cccc(NC(=O)CSc2nc3c(cc2C#N)N2CCC3CC2)c1	-83*	?	/	?	/	40%
COc1ccc(OC)c(S(=O)(=O)N(C)CC(=O)N2CCN(c3cccc(Cl)c3)CC2)c1	-103*	-8%	-20%	?	0%	?
O=C(CN(Cc1ccc(F)cc1)C(=O)c1csnn1)NCc1ccc2c(c1)OCO2	-11	/	4%	-17%[46.1 µM]	-7%	1%
N#Cc1cc2c(nc1SCC(=O)Nc1cccc(C(F)(F)F)c1)C1CCN2CC1	?	-36%[46.1 µM]	/	-9%[46.1 µM]	/	2%
N#C/C(=C\Nc1ccccc1O)c1nc2ccccc2o1	-95*	?	10µM*	?	-4%	?
Cc1ccc(C)c(N2CCN(C(=O)c3cc4sccc4n3C)CC2)c1	-30	?	?	18µM*	-4%	?
CCOC(=O)C(SP(=S)(OC)OC)c1ccccc1 (centres undefined)	/	/	/	/	-6%	/
COc1ccccc1Nc1nc(NCC2CCCO2)c2ccccc2n1 (centres undefined)	?	?	10µM*	?	-4%	?
COc1ccc(-c2nn3c(-c4ccc(C)cc4)nnc3c3ccccc23)cc1	73	23%[46.1 µM]	/	-9%[46.1 µM]	/	-12%
N/C(=N/OC(=O)c1ccccc1Cl)c1ncc([N+](=O)[O-])s1	36	?	11µM*	?	-8%	18%
COc1cccc(/C=C2\SC(=S)N(CCCC(=O)N3CCCC3)C2=O)c1	-112*	-24%[46.1 µM]	?	?	-3%	-6%
CCOc1ccc(CN=C(N)N=C(N)N)cc1Cl	6	-19%	?	?	0%	0%
CCc1ccccc1N=C1S/C(=C/c2ccccc2OCC(=O)N2CCOCC2)C(=O)N1C	-39	15µM*	?	-29%	-3%	?
SMILES	HCMV antiviral	LASV entry inh	HCV inh	MARV entry inh	Giardia FBPA inh	FMDV inh
Cc1cc(-c2ccc(S(=O)(=O)Nc3ccc(Cl)cc3C)cc2)on1	-78*	-27%[46.1 µM]	/	/	/	-10%
CC(C)C[C@H](NC(=O)CNC(=O)[C@H](C)NC(=O)[C@H](CC(C)C)NC(=O)[C@H](CCCNC(=N)N)NC(=O)[C@H](Cc1cnc[nH]1)NC(=O)[C@@H](NC(=O)[C@@H](N)C(C)C)[C@@H](C)O)C(=O)N[C@@H](CC(C)C)C(=O)N[C@@H](CO)C(=O)N[C@@H](CCCNC(=N)N)C(=O)N[C@@H](CO)C(=O)NCC(=O)NCC(=O)N[C@H](C(=O)N[C@H](C(=O)N[C@@H](CCCCN)C(=O)N[C@@H](CC(N)=O)C(=O)N[C@@H](CC(N)=O)C(=O)N[C@@H](Cc1ccccc1)C(=O)N[C@H](C(=O)N1CCC[C@H]1C(=O)N[C@H](C(=O)N[C@@H](CC(N)=O)C(=O)N[C@H](C(=O)NCC(=O)N[C@@H](CO)C(=O)N[C@@H](CCCCN)C(=O)N[C@@H](C)C(=O)N[C@@H](Cc1ccccc1)C(N)=O)C(C)C)[C@@H](C)O)C(C)C)C(C)C)C(C)C	/	/	/	/	5%	/
O=C(NCCc1nnc2n1CCN(Cc1ccsc1)CC2)c1ccc(F)cc1	/	/	/	/	/	-8%
CN(C)CCN(C(=O)c1ccc2ccccc2c1)c1nc2ccc(F)cc2s1	/	/	-14%	/	?	-8%
CCn1c(COc2ccc(=O)n(-c3ccccc3)n2)nnc1SCc1ccc(C)cc1	-14	?	9%	-10%	1%	-13%
CCOc1ccc(S(=O)(=O)Nc2cc3c(C(=O)OC)c(COC)oc3c3ccccc23)cc1	19	-26%[46.1 µM]	/	?	/	38%
CCOC(=O)Cc1csc(NC(=O)c2ccc(NC(C)=O)cc2)n1	-3	5%	-6%	0%	-16%	-12%
Cc1nc(C(=O)NCCO)cc2c1[nH]c1ccccc12	17	/	11µM*	/	12%	14%
COc1ccc(CCNC(=O)c2cc3c(=O)n4cccc(C)c4nc3n2C)cc1	-30	6%[46.1 µM]	/	/	/	-2%
Cc1ccc(-c2cn3nc(N4CCCC(C(=O)NCc5ccccc5F)C4)sc3n2)cc1 (centres undefined)	?	?	/	/	/	-7%
Cc1ccc(-c2nc(C(=O)NCCCN(C)C)cc3c2[nH]c2ccccc23)cc1	-98*	/	11µM*	/	7%	?
Cc1nnc(SC(C)C(=O)N2CCc3ccccc32)s1 (centres undefined)	-33	3%	18%	?	0%	0%
CCCCCCCCCCOC(=O)Cn1c(COc2cccc(C)c2)[n+](C)c2ccccc21	-37	-17%[46.1 µM]	?	?	-16%	20µM*
CCOC(=O)C1=C(C)Nc2sc(C(=O)c3ccc(F)cc3)c(N)c2C1c1ccc(C(=O)OC)cc1 (centres undefined)	-40	?	7.1µM*	?	-14%	-11%
COc1ccccc1C(=O)NCCC(=O)N1CCN(S(=O)(=O)c2ccc(Cl)cc2)CC1	0	/	12%	/	/	-20%
O=c1[nH]c(Nc2ccc3c(c2)OCCO3)nnc1Cc1ccccc1	-73*	-18%	-2%	22%[46.1 µM]	3%	-6%
CNC(=O)C1CCN(S(=O)(=O)c2c(C)noc2/C=C/N(C)C)CC1	29	/	11%	/	-3%	7%
O=C(Cc1ccc([N+](=O)[O-])cc1)NCCc1c[nH]c2ccccc12	5	/	/	/	/	/
CN(C(=O)c1ccc(NC(=O)Cc2cccc(NC(=O)C3CCCN(C(=O)CCc4ccccc4)C3)c2)cc1)C1CC1 (centres undefined)	-12	/	-3%[8.37 µM]	/	/	13%
CC(Sc1nnc(-c2ccccc2)c(-c2ccccc2)n1)C(=O)N1CCc2ccccc21 (centres undefined)	-31	?	?	11µM*	-14%	?
CCOC(=O)C(NC(C)=O)C(OC(C)=O)c1cccc([N+](=O)[O-])c1 (centres undefined)	-6	7%	4%	1%	7%	0%
CC(C)(CO)NCC(O)COc1ccc2c(c1)CCC2 (centres undefined)	26	-14%	-24%	-5%	-2%	-22%
CC(C(=O)Nc1cc(C(F)(F)F)ccc1Cl)n1nnc2sc3c(c2c1=O)CCCC3 (centres undefined)	-17	2%[46.1 µM]	/	12%[46.1 µM]	/	-25%
